{
  "source": "PubChem BioAssay",
  "data": [
    {"biological_target": "Pro-neuregulin-1, membrane-bound isoform (Homo sapiens) (UniProt Q02297)", "sequence (Q02297 whole entry, looked up, canonical isoform)": "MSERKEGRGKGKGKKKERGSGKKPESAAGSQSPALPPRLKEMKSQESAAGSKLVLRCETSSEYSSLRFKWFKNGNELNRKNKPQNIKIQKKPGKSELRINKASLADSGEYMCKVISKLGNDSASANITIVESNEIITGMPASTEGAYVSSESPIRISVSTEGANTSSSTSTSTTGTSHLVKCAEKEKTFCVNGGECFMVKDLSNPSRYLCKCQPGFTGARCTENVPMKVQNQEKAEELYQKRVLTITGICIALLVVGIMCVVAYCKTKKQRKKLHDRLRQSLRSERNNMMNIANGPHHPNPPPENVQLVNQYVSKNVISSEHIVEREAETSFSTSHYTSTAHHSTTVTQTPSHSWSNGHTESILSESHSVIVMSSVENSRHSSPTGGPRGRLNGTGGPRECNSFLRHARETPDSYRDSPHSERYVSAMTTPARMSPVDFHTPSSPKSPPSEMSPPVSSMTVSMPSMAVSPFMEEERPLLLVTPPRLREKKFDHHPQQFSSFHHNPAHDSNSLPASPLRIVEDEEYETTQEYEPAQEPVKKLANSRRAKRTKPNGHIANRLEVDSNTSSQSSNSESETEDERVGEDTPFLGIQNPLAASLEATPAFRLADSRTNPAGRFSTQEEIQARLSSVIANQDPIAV", "assay": "NRG1 binders on small-molecule microarrays, primary screen, psychiatric disease protein project, biochemical, small-molecule microarray, fluorescence 635/667 (AID 1075);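 note: score combines 667 nm spot fluorescence with signal to noise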", "settings": "NRG1 binding, 635 nm fluorescence, higher = more signal", "values": [
      {"compound": "CC(=O)Nc1cc(Br)ccc1C(=O)NCc1ccccc1", "composite z-score": 0.685},
      {"compound": "CCCCCN1CC=CC23O[C@@H]4C=CCOC(=O)[C@@H]4[C@H]2C(=O)N(C(C)CO)[C@@H]3C1=O", "note": "(some centres undefined)", "composite z-score": 0.913},
      {"compound": "CCOC(=O)C1=C[C@@H](C(C)C)N(S(=O)(=O)c2ccc(C)cc2)[C@H]1c1ccccc1F", "composite z-score": 1.23},
      {"compound": "CS(=O)(=O)CCOC(=O)C1=CC(CCCO)=CC(C2CC2)N(Cc2cc3c(cc2Br)OCO3)C=C1C(=O)OCCS(C)(=O)=O", "note": "(centres undefined)", "composite z-score": 1.88},
      {"compound": "Cc1c(NC(=O)/C(C#N)=C/c2cccc([N+](=O)[O-])c2)c(=O)n(-c2ccccc2)n1C", "composite z-score": 1.41},
      {"compound": "C=CCN1Cc2ccccc2[C@@H]2OC(c3ccc(OCCCO)cc3)=N[C@]2(CCS(=O)(=O)c2ccccc2)C1=O", "composite z-score": 0.721},
      {"compound": "C=CCNC(=O)[C@@H]1[C@H]2C(=O)O[C@H](c3ccccc3)[C@H](c3ccccc3)N2[C@H](c2ccc(OCCO)cc2)[C@@]12C(=O)N(C(=O)OCCOC)c1ccc(C#CCC(C(=O)OC)C(=O)OC)cc12", "composite z-score": 1.48},
      {"compound": "CN1C(=O)C2C=CC(C(O)C=Cc3ccc([N+](=O)[O-])cc3)N(Nc3ccccc3)C2C1=O", "note": "(centres undefined)", "composite z-score": 1.59},
      {"compound": "COCCOC(=O)N1C(=O)[C@@]2(c3cc(C#CC4=CCCCC4)ccc31)[C@H](c1ccc(OCCO)cc1)N1[C@H](c3ccccc3)[C@H](c3ccccc3)OC(=O)[C@H]1[C@@H]2C(=O)N1CCc2cc(OC)c(OC)cc2C1", "composite z-score": 0.395},
      {"compound": "CC(C)CN1C(=O)[C@@]2(c3ccc([N+](=O)[O-])cc3)CC(=O)N(C3CCCCC3)[C@@H]2c2ccc(CO)cc21", "composite z-score": -0.303},
      {"compound": "C#CCN1[C@H](/C=C/C2CC2)[C@H](Cc2ccccc2)OC(=O)[C@@H]1Cc1ccccc1", "composite z-score": 0.153},
      {"compound": "COc1ccccc1CN1C(=O)c2ccccc2[C@@]2(Cc3ccccc3N(CCCN(C)C)C2=O)[C@@H]1c1ccc(CO)cc1", "composite z-score": -0.141},
      {"compound": "COC(=O)[C@@]1(CCC(=O)OC(C)(C)C)N=C(c2ccc(OCCCO)cc2)O[C@H]1c1ccccc1", "composite z-score": 0.916},
      {"compound": "O=C(O)[C@@]1(CCS(=O)(=O)c2ccccc2)N=C(c2ccc(OCCCO)cc2)O[C@H]1c1ccccc1", "composite z-score": 1.62},
      {"compound": "C=CCN(Cc1ccccc1)C(=O)C(c1cccs1)N(C(=O)/C=C\\C(=O)O)c1ccc(CCOCCO)cc1", "note": "(centres undefined)", "composite z-score": 0.718},
      {"compound": "CC(C)NC(=O)[C@@H]1c2ccccc2C(=O)N(C(C)C)[C@H]1c1ccc(CO)cc1", "composite z-score": 0.853},
      {"compound": "C=CCC(OC(C)=O)[C@@H]1[C@@H](N(Cc2ccc(-c3cccc(C(F)(F)F)c3)o2)C(=O)c2cccc3ccccc23)c2cc(OCCCO)ccc2N1C(=O)Cc1ccc2ccccc2c1", "note": "(some centres undefined)", "composite z-score": 0.376},
      {"compound": "COc1ccc([Si](C)(C)[C@@H]2[C@@H](CCn3cc([C@H](O)c4ccccc4)nn3)O[C@]3(C(=O)N(Cc4cccc(N5CCC5=O)c4)c4ccccc43)[C@H]2C)cc1", "composite z-score": 0.292},
      {"compound": "O=C(NCCN1CCOCC1)[C@@H]1c2ccccc2C(=O)N(Cc2cc(C(F)(F)F)cc(C(F)(F)F)c2)[C@H]1c1ccc(CO)cc1", "composite z-score": 1.27},
      {"compound": "C=C(CCCC)/C(=C/C[C@H](OC(C)=O)c1ccccc1OCCO)c1cnc2ccccc2c1", "composite z-score": 0.324},
      {"compound": "COC(=O)[C@@]1(Cc2ccc(OC)cc2)[C@H]2c3cc(C(=O)N4CCCC4)n(CCc4ccc(O)c(O)c4)c3C[C@H]2CN1C(=O)c1ccccc1", "composite z-score": 2.26},
      {"compound": "Cc1ccc(S[C@]2(C(=O)NCC(C)C)CC(=O)N(Cc3cc(C(F)(F)F)cc(C(F)(F)F)c3)[C@@H]2c2ccc(CO)cc2)cc1", "composite z-score": 0.884},
      {"compound": "O=C(NC1CC1)[C@@H]1c2ccccc2C(=O)N(C2Cc3ccccc3C2)[C@H]1c1ccc(CO)cc1", "composite z-score": 0.639},
      {"compound": "O=C1OCCC=C[C@H]2OC34C=CCN(CCN5CCOCC5)C(=O)[C@H]3N(CCCCCO)C(=O)[C@@H]4C12", "note": "(some centres undefined)", "composite z-score": 1.06}
    ]}
  ]
}
